Results from ChEMBL document CHEMBL2218924, “A broad activity screen in support of a chemogenomic map for kinase signalling research and drug discovery” (Biochem J, 2013).

How the values were obtained:
[1] = molecular target: T1, Ephrin type-B receptor 1 (Homo sapiens) (UniProt P54762); settings: at 10 µM
T1 sequence (whole entry): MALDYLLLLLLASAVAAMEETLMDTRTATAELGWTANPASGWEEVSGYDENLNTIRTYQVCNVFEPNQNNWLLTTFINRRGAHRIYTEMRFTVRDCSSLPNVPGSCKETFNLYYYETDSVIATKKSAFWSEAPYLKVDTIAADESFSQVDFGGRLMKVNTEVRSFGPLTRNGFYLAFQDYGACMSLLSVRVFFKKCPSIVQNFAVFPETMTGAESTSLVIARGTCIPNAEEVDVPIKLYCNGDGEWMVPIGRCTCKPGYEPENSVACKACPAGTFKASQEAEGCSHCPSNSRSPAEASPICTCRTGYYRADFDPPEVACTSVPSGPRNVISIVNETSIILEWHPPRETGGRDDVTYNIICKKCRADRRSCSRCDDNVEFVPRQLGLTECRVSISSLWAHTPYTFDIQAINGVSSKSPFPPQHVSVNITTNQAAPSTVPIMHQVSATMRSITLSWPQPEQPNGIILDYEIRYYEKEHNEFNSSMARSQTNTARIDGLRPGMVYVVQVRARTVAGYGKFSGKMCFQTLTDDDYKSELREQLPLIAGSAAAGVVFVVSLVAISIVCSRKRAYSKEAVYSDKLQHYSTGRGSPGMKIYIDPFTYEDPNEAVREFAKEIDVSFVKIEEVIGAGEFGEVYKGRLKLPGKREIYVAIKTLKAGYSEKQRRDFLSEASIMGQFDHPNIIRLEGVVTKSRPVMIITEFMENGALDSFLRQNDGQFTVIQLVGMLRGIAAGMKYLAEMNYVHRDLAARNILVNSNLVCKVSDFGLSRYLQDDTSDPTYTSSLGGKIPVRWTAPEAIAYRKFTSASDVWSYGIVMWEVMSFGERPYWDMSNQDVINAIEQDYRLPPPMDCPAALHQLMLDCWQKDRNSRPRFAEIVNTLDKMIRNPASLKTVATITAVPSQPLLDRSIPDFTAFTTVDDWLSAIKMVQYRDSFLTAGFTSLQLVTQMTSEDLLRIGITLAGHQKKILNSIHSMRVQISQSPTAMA

[2] = molecular target: T2, Ephrin type-B receptor 2 (Homo sapiens) (UniProt P29323); settings: at 1 µM
T2 sequence (whole entry): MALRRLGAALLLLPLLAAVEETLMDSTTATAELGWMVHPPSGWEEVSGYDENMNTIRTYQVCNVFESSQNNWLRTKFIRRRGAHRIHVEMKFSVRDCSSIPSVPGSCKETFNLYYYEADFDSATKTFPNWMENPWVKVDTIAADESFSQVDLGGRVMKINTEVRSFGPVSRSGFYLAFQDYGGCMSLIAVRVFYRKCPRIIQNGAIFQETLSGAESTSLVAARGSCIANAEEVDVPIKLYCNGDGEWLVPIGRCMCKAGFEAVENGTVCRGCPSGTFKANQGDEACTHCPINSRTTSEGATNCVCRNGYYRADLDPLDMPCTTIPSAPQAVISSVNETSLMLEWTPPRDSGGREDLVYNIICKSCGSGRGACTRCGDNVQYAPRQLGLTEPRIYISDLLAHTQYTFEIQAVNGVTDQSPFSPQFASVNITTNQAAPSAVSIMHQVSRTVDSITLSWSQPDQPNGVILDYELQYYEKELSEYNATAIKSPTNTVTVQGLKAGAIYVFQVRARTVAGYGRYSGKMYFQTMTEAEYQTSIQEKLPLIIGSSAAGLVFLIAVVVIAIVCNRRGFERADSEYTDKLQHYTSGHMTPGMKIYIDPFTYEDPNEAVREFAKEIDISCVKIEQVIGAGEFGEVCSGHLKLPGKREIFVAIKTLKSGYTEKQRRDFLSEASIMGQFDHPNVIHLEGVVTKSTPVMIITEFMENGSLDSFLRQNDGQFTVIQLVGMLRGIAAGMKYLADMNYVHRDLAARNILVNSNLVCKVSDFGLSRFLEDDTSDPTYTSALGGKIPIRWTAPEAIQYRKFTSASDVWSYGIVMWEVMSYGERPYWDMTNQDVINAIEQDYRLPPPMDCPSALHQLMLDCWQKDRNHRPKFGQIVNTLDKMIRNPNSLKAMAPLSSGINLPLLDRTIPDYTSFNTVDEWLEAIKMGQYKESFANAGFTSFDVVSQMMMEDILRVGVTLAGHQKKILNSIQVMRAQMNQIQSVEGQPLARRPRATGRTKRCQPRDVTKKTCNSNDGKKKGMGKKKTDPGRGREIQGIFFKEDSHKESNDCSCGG

[3] = molecular target: T2, Ephrin type-B receptor 2 (Homo sapiens); settings: at 10 µM
[4] = molecular target: T3, Ephrin type-B receptor 3 (Homo sapiens) (UniProt P54753); settings: at 1 µM
T3 sequence (whole entry): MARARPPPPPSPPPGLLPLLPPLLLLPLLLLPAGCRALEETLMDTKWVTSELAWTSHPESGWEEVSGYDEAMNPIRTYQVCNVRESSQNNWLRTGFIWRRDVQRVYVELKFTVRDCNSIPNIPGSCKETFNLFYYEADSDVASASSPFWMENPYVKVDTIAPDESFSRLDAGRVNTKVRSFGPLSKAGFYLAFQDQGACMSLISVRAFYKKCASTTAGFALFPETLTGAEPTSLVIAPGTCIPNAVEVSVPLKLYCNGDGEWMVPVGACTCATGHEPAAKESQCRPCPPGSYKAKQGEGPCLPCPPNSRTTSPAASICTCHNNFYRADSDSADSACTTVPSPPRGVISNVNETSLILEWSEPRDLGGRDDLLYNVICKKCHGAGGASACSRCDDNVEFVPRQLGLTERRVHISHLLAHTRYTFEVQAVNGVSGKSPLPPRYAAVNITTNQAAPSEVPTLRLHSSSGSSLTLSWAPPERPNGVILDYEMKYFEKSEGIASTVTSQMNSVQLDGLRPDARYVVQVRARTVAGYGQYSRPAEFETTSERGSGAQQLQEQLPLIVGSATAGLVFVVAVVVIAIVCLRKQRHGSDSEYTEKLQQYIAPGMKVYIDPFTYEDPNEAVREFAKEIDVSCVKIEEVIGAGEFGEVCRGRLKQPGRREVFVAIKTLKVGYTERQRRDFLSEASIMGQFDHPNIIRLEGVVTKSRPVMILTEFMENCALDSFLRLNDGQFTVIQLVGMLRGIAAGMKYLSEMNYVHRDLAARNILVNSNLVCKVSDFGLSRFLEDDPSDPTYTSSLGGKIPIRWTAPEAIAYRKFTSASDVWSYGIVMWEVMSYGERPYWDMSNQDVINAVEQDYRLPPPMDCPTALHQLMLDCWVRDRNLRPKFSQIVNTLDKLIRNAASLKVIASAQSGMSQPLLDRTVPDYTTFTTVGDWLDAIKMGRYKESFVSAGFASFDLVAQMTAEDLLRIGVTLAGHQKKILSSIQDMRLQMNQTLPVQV

[5] = molecular target: T3, Ephrin type-B receptor 3 (Homo sapiens); settings: at 10 µM
[6] = molecular target: T4, Ephrin type-B receptor 4 (Homo sapiens) (UniProt P54760); settings: at 1 µM
T4 sequence (whole entry): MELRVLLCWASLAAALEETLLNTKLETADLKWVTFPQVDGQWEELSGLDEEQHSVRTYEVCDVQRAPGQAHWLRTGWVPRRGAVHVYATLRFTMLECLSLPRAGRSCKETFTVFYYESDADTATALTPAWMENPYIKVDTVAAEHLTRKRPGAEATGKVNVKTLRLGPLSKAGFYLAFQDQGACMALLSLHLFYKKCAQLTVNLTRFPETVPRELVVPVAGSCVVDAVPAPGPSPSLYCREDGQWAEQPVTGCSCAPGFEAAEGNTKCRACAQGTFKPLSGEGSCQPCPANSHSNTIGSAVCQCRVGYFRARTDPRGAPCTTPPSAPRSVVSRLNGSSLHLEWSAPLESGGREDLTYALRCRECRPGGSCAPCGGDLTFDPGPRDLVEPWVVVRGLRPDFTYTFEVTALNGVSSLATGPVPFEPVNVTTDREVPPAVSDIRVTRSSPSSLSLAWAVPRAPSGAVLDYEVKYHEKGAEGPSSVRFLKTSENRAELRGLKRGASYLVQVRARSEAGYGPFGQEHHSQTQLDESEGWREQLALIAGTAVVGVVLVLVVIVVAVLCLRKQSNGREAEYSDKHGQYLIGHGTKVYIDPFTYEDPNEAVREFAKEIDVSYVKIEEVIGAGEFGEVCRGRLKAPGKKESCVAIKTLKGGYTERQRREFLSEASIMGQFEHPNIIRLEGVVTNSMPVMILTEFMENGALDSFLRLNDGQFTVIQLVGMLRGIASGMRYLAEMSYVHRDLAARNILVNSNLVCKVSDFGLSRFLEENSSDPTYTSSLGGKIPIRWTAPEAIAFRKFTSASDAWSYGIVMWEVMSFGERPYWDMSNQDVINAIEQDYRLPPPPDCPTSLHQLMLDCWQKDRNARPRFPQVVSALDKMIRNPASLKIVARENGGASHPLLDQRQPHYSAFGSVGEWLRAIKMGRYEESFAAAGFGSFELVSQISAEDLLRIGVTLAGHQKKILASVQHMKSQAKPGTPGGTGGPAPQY

[7] = molecular target: T4, Ephrin type-B receptor 4 (Homo sapiens); settings: at 10 µM
[8] = molecular target: Receptor tyrosine-protein kinase erbB-4 (Homo sapiens) (UniProt Q15303); settings: at 1 µM
Receptor tyrosine-protein kinase erbB-4 (Homo sapiens), sequence (Q15303 whole entry): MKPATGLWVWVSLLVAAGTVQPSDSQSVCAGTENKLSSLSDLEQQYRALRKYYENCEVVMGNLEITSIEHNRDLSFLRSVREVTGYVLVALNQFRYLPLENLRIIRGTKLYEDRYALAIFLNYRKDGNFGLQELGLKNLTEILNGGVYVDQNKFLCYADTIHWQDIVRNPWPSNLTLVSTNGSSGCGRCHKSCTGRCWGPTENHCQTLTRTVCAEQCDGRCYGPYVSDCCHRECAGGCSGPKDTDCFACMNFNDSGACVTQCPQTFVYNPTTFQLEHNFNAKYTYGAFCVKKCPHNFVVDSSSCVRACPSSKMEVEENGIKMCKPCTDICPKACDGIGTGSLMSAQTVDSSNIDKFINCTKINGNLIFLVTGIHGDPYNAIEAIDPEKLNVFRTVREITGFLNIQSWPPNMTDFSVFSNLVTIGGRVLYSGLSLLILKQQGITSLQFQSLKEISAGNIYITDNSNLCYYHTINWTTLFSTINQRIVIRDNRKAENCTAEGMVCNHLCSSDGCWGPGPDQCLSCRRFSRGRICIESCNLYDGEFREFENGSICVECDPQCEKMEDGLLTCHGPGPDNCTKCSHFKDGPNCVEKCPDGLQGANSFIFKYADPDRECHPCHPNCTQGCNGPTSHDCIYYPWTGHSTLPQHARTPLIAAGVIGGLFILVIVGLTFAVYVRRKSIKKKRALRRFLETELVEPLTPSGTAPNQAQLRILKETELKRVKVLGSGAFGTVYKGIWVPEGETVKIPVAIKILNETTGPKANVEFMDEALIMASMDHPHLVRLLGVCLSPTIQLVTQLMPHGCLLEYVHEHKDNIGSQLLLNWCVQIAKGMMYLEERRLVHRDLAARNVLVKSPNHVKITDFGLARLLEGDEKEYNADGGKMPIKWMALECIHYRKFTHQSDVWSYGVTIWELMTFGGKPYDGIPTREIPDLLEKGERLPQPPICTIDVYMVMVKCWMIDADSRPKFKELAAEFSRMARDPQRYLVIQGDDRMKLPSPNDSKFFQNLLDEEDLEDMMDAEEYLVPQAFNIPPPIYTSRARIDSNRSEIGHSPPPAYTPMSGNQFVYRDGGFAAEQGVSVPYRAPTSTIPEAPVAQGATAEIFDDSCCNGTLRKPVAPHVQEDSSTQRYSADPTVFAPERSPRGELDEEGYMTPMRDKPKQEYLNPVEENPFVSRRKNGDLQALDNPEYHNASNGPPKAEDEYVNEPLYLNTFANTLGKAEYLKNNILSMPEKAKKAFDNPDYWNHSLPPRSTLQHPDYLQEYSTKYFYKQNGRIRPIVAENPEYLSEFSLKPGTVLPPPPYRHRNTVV

[9] = molecular target: Receptor tyrosine-protein kinase erbB-4 (Homo sapiens) (UniProt Q15303); settings: at 10 µM
[10] = molecular target: Focal adhesion kinase 1 (Homo sapiens) (UniProt Q05397); settings: at 1 µM
Focal adhesion kinase 1 (Homo sapiens), sequence (Q05397 2-1052 limits assumed): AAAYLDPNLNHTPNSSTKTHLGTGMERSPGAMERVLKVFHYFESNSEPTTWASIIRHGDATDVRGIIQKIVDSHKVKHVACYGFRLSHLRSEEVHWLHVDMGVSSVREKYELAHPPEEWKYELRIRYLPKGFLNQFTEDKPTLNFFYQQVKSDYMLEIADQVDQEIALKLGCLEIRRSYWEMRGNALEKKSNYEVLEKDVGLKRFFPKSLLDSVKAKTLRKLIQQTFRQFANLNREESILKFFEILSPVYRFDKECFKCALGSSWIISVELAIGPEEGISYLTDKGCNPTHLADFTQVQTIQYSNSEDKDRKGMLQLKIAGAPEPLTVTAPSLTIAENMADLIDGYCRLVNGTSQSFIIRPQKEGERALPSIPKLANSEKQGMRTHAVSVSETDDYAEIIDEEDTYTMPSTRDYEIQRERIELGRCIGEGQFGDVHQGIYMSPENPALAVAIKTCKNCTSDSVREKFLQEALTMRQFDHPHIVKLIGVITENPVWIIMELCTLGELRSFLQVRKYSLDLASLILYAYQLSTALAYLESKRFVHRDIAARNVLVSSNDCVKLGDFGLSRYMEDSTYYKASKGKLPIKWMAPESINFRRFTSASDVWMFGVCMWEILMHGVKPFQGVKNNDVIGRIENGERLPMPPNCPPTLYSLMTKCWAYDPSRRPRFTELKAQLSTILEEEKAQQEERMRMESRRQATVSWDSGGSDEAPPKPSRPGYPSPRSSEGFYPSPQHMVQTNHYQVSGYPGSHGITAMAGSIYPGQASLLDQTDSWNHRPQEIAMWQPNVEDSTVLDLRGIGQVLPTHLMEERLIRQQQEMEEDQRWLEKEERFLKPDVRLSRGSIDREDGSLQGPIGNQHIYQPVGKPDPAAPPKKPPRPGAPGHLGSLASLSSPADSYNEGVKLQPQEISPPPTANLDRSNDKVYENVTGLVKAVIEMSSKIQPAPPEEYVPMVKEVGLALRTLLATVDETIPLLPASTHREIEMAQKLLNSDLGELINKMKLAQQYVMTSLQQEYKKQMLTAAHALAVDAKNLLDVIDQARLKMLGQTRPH

[11] = molecular target: Focal adhesion kinase 1 (Homo sapiens) (UniProt Q05397); settings: at 10 µM
[12] = molecular target: Fibroblast growth factor receptor 1 (Homo sapiens) (UniProt P11362); settings: at 1 µM
Fibroblast growth factor receptor 1 (Homo sapiens), sequence (P11362 22-822 limits assumed): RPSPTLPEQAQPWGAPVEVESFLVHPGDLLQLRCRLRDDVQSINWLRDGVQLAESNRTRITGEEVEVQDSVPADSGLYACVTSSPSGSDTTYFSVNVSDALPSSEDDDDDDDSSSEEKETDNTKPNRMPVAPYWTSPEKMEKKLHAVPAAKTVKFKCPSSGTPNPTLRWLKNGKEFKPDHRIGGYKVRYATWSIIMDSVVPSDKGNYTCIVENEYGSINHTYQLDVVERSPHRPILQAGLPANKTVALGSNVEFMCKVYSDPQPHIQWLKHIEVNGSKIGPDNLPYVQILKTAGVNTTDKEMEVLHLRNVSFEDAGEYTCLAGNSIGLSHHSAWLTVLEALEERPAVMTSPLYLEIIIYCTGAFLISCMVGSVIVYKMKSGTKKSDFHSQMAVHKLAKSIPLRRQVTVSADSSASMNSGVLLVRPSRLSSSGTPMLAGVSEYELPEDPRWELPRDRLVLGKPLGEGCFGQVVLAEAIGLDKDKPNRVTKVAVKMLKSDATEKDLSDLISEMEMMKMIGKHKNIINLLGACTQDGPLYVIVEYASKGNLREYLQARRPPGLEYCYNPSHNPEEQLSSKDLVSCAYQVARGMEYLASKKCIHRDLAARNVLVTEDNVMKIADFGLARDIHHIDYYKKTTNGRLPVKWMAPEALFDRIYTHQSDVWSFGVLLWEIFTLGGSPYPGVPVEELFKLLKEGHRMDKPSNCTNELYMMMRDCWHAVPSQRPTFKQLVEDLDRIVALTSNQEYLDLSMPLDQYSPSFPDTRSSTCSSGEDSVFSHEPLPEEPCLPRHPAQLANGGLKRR

[13] = molecular target: Fibroblast growth factor receptor 1 (Homo sapiens) (UniProt P11362); settings: at 10 µM
[14] = molecular target: Fibroblast growth factor receptor 2 (Homo sapiens) (UniProt P21802); settings: at 1 µM
Fibroblast growth factor receptor 2 (Homo sapiens), sequence (P21802 22-821 limits assumed): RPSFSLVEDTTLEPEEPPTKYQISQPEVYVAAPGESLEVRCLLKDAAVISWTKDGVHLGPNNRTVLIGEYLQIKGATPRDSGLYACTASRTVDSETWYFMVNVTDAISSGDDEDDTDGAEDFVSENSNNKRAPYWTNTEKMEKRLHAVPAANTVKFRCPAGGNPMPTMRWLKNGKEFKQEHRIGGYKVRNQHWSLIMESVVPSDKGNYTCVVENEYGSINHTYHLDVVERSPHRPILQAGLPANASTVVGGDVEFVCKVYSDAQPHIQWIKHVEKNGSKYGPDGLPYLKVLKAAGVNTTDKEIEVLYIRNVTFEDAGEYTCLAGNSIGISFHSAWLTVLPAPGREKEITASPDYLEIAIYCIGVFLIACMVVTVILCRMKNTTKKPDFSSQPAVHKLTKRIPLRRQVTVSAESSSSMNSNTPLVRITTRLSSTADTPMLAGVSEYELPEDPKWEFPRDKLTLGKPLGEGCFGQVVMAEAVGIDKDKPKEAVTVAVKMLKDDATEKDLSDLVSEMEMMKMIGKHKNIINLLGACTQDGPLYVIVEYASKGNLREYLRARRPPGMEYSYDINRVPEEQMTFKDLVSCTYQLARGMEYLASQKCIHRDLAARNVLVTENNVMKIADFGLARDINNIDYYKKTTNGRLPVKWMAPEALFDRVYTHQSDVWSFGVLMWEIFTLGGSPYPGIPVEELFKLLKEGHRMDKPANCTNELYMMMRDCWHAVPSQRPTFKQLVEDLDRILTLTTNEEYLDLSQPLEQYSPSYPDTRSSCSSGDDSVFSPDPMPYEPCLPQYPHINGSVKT

[15] = molecular target: Fibroblast growth factor receptor 2 (Homo sapiens) (UniProt P21802); settings: at 10 µM
[16] = molecular target: Fibroblast growth factor receptor 3 (Homo sapiens) (UniProt P22607); settings: at 1 µM
[17] = molecular target: Fibroblast growth factor receptor 3 (Homo sapiens) (UniProt P22607); settings: at 10 µM
[18] = molecular target: Fibroblast growth factor receptor 4 (Homo sapiens) (UniProt P22455); settings: at 1 µM
Fibroblast growth factor receptor 4 (Homo sapiens), sequence (P22455 22-802 limits assumed): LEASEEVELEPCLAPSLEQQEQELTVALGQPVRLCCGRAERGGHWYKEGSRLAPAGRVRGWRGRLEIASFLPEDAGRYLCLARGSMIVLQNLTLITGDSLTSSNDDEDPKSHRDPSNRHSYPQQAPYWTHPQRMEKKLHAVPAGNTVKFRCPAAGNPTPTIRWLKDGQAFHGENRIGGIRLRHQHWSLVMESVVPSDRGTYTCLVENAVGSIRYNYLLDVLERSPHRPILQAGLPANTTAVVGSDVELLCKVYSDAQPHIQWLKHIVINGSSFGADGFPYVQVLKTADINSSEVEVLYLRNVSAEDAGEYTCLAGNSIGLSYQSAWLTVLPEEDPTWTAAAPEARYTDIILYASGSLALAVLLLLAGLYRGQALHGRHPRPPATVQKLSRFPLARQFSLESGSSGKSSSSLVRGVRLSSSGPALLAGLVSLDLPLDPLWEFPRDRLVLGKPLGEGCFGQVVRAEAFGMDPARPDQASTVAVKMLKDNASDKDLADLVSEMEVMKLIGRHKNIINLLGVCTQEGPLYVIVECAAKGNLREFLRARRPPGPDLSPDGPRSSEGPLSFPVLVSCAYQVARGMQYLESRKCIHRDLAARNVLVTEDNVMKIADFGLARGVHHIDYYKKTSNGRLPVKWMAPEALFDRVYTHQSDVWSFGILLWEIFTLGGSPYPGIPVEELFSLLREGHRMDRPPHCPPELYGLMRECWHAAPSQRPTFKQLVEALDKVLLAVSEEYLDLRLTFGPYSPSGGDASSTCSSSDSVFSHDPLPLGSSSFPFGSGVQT

[19] = molecular target: Fibroblast growth factor receptor 4 (Homo sapiens) (UniProt P22455); settings: at 10 µM
[20] = molecular target: Tyrosine-protein kinase Fer (Homo sapiens) (UniProt P16591); settings: at 1 µM

SMILES | residual activity [1] [%] | residual activity [2] [%] | residual activity [3] [%] | residual activity [4] | residual activity [5] [%] | residual activity [6] [%] | residual activity [7] [%] | residual activity [8] [%] | residual activity [9] [%] | residual activity [10] [%] | residual activity [11] [%] | residual activity [12] [%] | residual activity [13] [%] | residual activity [14] [%] | residual activity [15] [%] | residual activity [16] [%] | residual activity [17] [%] | residual activity [18] [%] | residual activity [19] [%] | residual activity [20] [%]
COc1ccc(S(=O)(=O)N(CCO)c2ccccc2CN(C)C/C=C/c2ccc(Cl)cc2)cc1 | 90 | 115 | 120 | 112% (inactive) | 107 | 86 | 79 | 110 | 77 | 93 | 70 | 108 | 64 | 110 | 81 | 125 | 89 | 129 | 92 | 94
CCN(CC)CCCCN1c2ccccc2Oc2ccc(Cl)cc21 | 117 | 122 | 121 | 106% (inactive) | 132 | 109 | 133 | 102 | 95 | 144 | 108 | 113 | 82 | 108 | 112 | 110 | 99 | 129 | 90 | 117
O=C(O)c1ccc2c3c1cccc3c(=O)n1c3ccccc3nc21 | 98 | 105 | 108 | 98% (inactive) | 110 | 102 | 100 | 105 | 95 | 112 | 100 | 94 | 75 | 110 | 78 | 98 | 92 | 112 | 96 | 81
O=C1NC(=O)/C(=C\c2ccc3nccnc3c2)S1 | 96 | 98 | 119 | 113% (inactive) | 104 | 95 | 111 | 88 | 92 | 90 | 83 | 113 | 91 | 98 | 101 | 96 | 104 | 119 | 88 | 110
CCOc1cc2ncnc(Nc3cccc(Br)c3)c2cc1OCC | 5 | 46 | 0 | 108% (inactive) | 126 | 19 | -1 | 10 | -4 | 139 | 79 | 66 | 18 | 98 | 88 | 92 | 85 | 111 | 92 | 116
O=C1NC(=O)c2c1c1c3ccccc3[nH]c1c1[nH]c3cc(Br)ccc3c21 | 98 | 106 | 101 | 107% (inactive) | 83 | 102 | 93 | 95 | 83 | 98 | 95 | 90 | 57 | 99 | 82 | 104 | 88 | 94 | 90 | 103
